Assay results taken from PubChem BioAssay.
Values without a mark were called inactive.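 The calls were made as follows, unless noted: active = cell viability at or below a set limit in both duplicate runs, the limit being the all-compound median minus 4 SD (cut at about 23% in these data, passing the limit was not always enough); inconclusive = no clear call, values can overlap the other calls; inactive = the rest.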 Records with an inconclusive call do not appear.

Assay: doxorubicin toxicity protection in MRP-1 cells – H69AR cells, CellTiter-Glo, duplicate, MRP-1 activator project, pilot screen (AID 807;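 active = viability increase at or above a cutoff of the median across tested compounds plus 3 SD, cut at about 8.5% in these data, passing the limit was not always enough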;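 also: compound pretreatment 18-22 h then 72 h combined with doxorubicin; 0% = doxorubicin alone and 100% = vehicle without doxorubicin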)
Conditions: H69AR viability with doxorubicin, CellTiter-Glo luminescence; at 10 µM; stronger effect = higher value

Point of comparison: `Cc1cccc(C2CC(c3ccc(F)cc3)Nc3nc(N)nn32)c1` (stereo unspecified), viability increase 0.42%. Against it:
- CCCC(=O)Nc1nc2ccc(OC)cc2s1 — higher, 1.29%
- CCCCCn1c(CN2CC(C)OC(C)C2)nc2c1c(=O)n(C)c(=O)n2C (stereo unspecified) — lower, -1.22%
- Cc1ccc(C2/C(=C(/O)c3ccc(Br)cc3)C(=O)C(=O)N2Cc2ccco2)o1 (stereo unspecified) — lower, -6.07%
- CN1CCN(S(=O)(=O)c2ccc3c4c(cccc24)C(=O)N3)CC1 — lower, -2%
- c1ccc(Sc2nc(N3CCCCC3)nc(N3CCCCC3)n2)nc1 — lower, 0.32%
- O=C(O)CSCCc1ccccn1 — lower, -0.02%
- CCCC(=O)N1CC(=O)Nc2ccc(F)cc2C1c1ccccc1 (stereo unspecified) — lower, -1.01%
- CCOC1=NC(C(=O)O)c2ccccc2/C(=C(/C)Cl)N1 (stereo unspecified) — higher, 0.7%
- COc1ccc(C(=O)NCc2cn3ccsc3n2)cc1OC — lower, -1.54%
- O=C(Nc1cccc(F)c1)c1ccc(S(=O)(=O)N2CCCC2)cc1 — higher, 1.26%
- CCN(CC)C(=O)Cn1c(=O)n(-c2ccccc2)c(=O)n1CC(=O)N(CC)CC — lower, -1.25%
- CC1=Nc2ccc(C)cc2N(Cc2ccccc2)C(=O)C1 — higher, 0.47%
- CCCN(CCC(=O)Nc1ccccc1F)CC1CC1 — lower, -1.44%
- CC(C)c1nnc(NC(=O)c2ccc(S(=O)(=O)N3CCOCC3)cc2)s1 — lower, -1%
- COc1ccccc1NC(=O)c1ccc(N)cc1 — higher, 0.45%
- O=C(Nc1nnc(-c2ccc3c(c2)CCCC3)o1)C1CCCCC1 — lower, -2.6%
- O=C(NCCc1csc(-c2cccnc2)n1)c1cccs1 — lower, -0.87%
- C=CC1C(N2CCOCC2)C(C)(C)S1(=O)=O (stereo unspecified) — lower, -1.46%
- Cc1ccc2c(c1)NCC(C(=O)NC1CCC(C)CC1)O2 (stereo unspecified) — higher, 1.52%
- Cc1ccc(N2CC(c3nc4ccccc4n3C)CC2=O)cc1C (stereo unspecified) — lower, -1.22%
- CC(=NCCc1ccccc1)C1=C(O)COC1=O — lower, -2.71%
- COC(=O)c1c(-c2ccc(C)cc2)csc1N — lower, -3.98%
- O=C1C(=O)N(CCO)C(c2ccccc2)/C1=C(\O)c1ccccc1 (stereo unspecified) — higher, 0.49%
- CCOc1ccccc1NC(=O)CN(c1cc(C)cc(C)c1)S(=O)(=O)c1c(C)noc1C — lower, -1.39%
- COc1ccc(OCC(=O)Nc2cc(-c3nn4c(C)nnc4s3)ccc2C)cc1 — lower, -1.72%

Assay: viability of HCT116 without oncogenic beta-catenin – human colon tumor cells, pilot screen (AID 823);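 also: 0% = wells killed by 20 µM Hyamine and 100% = untreated DMSO cell wells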
Conditions: HCT116 beta-catenin knockout viability, CellTiter-Glo, 60 h; at 10 µM; stronger effect = lower value

Point of comparison: `CC(=O)C1=C(C)N=c2s/c(=C/c3ccc4c(c3)OCO4)c(=O)n2C1c1ccc(N(C)C)cc1` (stereo unspecified), viability 93.2%. Against it:
- CCOC(=O)N1CCC(NC(=O)CS(=O)(=O)Cc2nc(-c3ccc(C)cc3)oc2C)CC1 — lower, 75.3%
- COc1ccc(OC)c(C2CC(=O)N3CN(c4ccccc4F)CSC3=C2C#N)c1 (stereo unspecified) — higher, 98.3%
- Cc1c(N=Cc2ccco2)c(=O)n(-c2ccccc2)n1C — higher, 93.8%
- O=S(=O)(c1ccc(Br)cc1)N1CCN(c2cc(-c3ccccc3)nc3ncnn23)CC1 — lower, 61.9%
- Cn1c(NC(=O)Cc2cccs2)cc(=O)n(C)c1=O — higher, 105%
- CCOC(=O)c1c(NC(C)=O)no[n+]1[O-] — higher, 104%
- COc1ccc(N(CC(=O)N2CC=C(c3ccccc3)CC2)S(=O)(=O)c2c(C)noc2C)cc1 — higher, 98.1%
- C=CCn1c(C)c(C(C)=O)c(SC)nc1=S — higher, 101%
- COc1ccc(N(CC(=O)Nc2cc(OC)ccc2OC)S(=O)(=O)c2c(C)nn(C)c2C)cc1 — higher, 95.6%
- COc1ccc(C2C(C(=O)NCCN(C)C)c3ccccc3C(=O)N2C)cc1OC (stereo unspecified) — higher, 100%
- CC(C)N1CCc2c(sc(NC(=O)c3ccc(S(=O)(=O)N4CCOCC4)cc3)c2C#N)C1 — lower, 85.3%
- COC(=O)c1c(NC(=O)CSc2nnnn2-c2ccccc2)sc2c1CCC(C)C2 (stereo unspecified) — lower, 84.4%
- COC(=O)CC1Oc2ccccc2N(Cc2ccccc2)C1=O (stereo unspecified) — lower, 92.2%
- CCCC(=O)Nc1nc2ccc(OC)cc2s1 — higher, 93.8%
- CCCCCn1c(CN2CC(C)OC(C)C2)nc2c1c(=O)n(C)c(=O)n2C (stereo unspecified) — higher, 95.3%
- Cc1ccc(C2/C(=C(/O)c3ccc(Br)cc3)C(=O)C(=O)N2Cc2ccco2)o1 (stereo unspecified) — lower, 55%
- CN1CCN(S(=O)(=O)c2ccc3c4c(cccc24)C(=O)N3)CC1 — higher, 110%
- c1ccc(Sc2nc(N3CCCCC3)nc(N3CCCCC3)n2)nc1 — lower, 89.3%
- O=C(O)CSCCc1ccccn1 — higher, 98.3%
- CCCC(=O)N1CC(=O)Nc2ccc(F)cc2C1c1ccccc1 (stereo unspecified) — higher, 111%
- CCOC1=NC(C(=O)O)c2ccccc2/C(=C(/C)Cl)N1 (stereo unspecified) — higher, 101%
- COc1ccc(C(=O)NCc2cn3ccsc3n2)cc1OC — higher, 105%
- O=C(Nc1cccc(F)c1)c1ccc(S(=O)(=O)N2CCCC2)cc1 — higher, 101%
- CCN(CC)C(=O)Cn1c(=O)n(-c2ccccc2)c(=O)n1CC(=O)N(CC)CC — higher, 103%
- CC1=Nc2ccc(C)cc2N(Cc2ccccc2)C(=O)C1 — higher, 101%
- CCCN(CCC(=O)Nc1ccccc1F)CC1CC1 — higher, 99.1%
- CC(C)c1nnc(NC(=O)c2ccc(S(=O)(=O)N3CCOCC3)cc2)s1 — higher, 104%
- COc1ccccc1NC(=O)c1ccc(N)cc1 — higher, 105%
- Cc1cccc(C2CC(c3ccc(F)cc3)Nc3nc(N)nn32)c1 (stereo unspecified) — lower, 92.3%
- O=C(Nc1nnc(-c2ccc3c(c2)CCCC3)o1)C1CCCCC1 — lower, 64.5%
- O=C(NCCc1csc(-c2cccnc2)n1)c1cccs1 — higher, 103%
- C=CC1C(N2CCOCC2)C(C)(C)S1(=O)=O (stereo unspecified) — higher, 102%
- Cc1ccc2c(c1)NCC(C(=O)NC1CCC(C)CC1)O2 (stereo unspecified) — higher, 98.4%
- Cc1ccc(N2CC(c3nc4ccccc4n3C)CC2=O)cc1C (stereo unspecified) — higher, 103%
- CC(=NCCc1ccccc1)C1=C(O)COC1=O — higher, 98.2%
- COC(=O)c1c(-c2ccc(C)cc2)csc1N — lower, 75.8%
- O=C1C(=O)N(CCO)C(c2ccccc2)/C1=C(\O)c1ccccc1 (stereo unspecified) — higher, 99.7%
- CCOc1ccccc1NC(=O)CN(c1cc(C)cc(C)c1)S(=O)(=O)c1c(C)noc1C — higher, 106%
- COc1ccc(OCC(=O)Nc2cc(-c3nn4c(C)nnc4s3)ccc2C)cc1 — higher, 106%
